ChEMBL document CHEMBL1961873, “Compounds: GSK PKIS; Assays: Nanosyn kinase panel” (2012)

How the values were obtained:
[1] = molecular target: Sphingosine kinase 1 (Homo sapiens) (UniProt Q9NYA1); settings: at 1 µM;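 also: mean SPHK1 inhibition value reported from the GSK PKIS kinase panel screen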
[2] = molecular target: T1, Sphingosine kinase 2 (Homo sapiens) (UniProt Q9NRA0); settings: at 0.1 µM
T1 sequence (whole entry): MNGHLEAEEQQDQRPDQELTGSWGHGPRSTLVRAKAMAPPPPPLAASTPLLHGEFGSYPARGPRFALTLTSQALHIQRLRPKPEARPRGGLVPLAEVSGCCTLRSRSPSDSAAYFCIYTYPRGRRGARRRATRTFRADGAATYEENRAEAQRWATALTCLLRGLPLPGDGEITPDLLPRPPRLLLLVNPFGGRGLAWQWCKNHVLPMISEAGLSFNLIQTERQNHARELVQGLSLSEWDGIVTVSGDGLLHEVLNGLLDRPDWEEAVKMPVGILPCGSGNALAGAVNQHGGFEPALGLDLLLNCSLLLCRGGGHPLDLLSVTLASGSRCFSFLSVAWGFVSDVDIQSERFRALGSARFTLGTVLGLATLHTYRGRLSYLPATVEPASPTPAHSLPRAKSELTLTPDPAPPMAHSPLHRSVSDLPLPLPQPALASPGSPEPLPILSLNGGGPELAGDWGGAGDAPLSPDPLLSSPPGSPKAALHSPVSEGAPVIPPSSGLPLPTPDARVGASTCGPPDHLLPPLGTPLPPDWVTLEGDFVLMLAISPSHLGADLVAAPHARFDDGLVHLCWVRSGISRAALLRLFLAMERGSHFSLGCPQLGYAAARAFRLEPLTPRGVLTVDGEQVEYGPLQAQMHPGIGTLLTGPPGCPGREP

[3] = molecular target: T1, Sphingosine kinase 2 (Homo sapiens); settings: at 1 µM
[4] = molecular target: Casein kinase II subunit alpha (Homo sapiens) (UniProt P68400); settings: at 0.1 µM
[5] = molecular target: Casein kinase II subunit alpha (Homo sapiens) (UniProt P68400); settings: at 1 µM
[6] = molecular target: T2, Inhibitor of nuclear factor kappa-B kinase subunit alpha (Homo sapiens) (UniProt O15111); settings: at 0.1 µM
T2 sequence (whole entry): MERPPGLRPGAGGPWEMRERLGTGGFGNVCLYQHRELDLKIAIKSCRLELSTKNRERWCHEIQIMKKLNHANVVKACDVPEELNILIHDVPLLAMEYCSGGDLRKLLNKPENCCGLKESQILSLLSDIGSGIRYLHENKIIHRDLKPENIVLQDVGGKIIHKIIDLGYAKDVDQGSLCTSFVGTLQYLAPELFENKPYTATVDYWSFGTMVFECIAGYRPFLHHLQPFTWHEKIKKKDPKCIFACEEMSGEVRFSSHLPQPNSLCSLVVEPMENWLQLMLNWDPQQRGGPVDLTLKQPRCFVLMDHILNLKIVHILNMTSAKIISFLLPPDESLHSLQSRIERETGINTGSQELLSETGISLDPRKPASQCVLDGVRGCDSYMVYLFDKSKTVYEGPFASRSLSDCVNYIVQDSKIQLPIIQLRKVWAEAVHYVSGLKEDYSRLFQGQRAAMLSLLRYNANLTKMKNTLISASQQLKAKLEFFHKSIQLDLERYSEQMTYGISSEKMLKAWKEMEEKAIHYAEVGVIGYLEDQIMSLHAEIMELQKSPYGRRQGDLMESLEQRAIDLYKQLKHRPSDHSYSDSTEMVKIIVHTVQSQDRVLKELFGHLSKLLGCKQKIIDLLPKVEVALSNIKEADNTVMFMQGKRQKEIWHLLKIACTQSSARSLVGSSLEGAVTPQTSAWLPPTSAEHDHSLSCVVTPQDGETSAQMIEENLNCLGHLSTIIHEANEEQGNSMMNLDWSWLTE

[7] = molecular target: T2, Inhibitor of nuclear factor kappa-B kinase subunit alpha (Homo sapiens); settings: at 1 µM
[8] = molecular target: T3, Inhibitor of nuclear factor kappa-B kinase subunit beta (Homo sapiens) (UniProt O14920); settings: at 0.1 µM
T3 sequence (whole entry): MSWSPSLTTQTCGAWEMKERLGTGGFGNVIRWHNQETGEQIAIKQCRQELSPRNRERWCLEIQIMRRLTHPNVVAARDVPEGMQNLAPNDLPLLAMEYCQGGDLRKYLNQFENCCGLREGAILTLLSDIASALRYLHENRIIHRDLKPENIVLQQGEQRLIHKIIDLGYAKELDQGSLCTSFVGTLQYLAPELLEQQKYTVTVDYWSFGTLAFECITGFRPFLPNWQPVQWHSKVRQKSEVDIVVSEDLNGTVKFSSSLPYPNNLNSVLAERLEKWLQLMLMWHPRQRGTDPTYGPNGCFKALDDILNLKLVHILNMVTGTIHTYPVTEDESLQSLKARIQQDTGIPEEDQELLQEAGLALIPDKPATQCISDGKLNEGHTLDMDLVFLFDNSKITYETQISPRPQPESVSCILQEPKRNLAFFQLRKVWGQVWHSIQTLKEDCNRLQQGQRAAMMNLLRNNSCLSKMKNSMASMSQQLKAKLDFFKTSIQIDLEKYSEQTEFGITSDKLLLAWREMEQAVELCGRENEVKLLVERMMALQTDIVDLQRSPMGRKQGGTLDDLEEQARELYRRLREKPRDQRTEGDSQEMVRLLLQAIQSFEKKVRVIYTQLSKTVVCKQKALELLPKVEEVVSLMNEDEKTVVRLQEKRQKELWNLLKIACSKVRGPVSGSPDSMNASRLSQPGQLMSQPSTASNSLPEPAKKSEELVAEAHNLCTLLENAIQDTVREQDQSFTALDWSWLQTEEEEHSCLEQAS

[9] = molecular target: T3, Inhibitor of nuclear factor kappa-B kinase subunit beta (Homo sapiens); settings: at 1 µM
[10] = molecular target: T4, Inhibitor of nuclear factor kappa-B kinase subunit epsilon (Homo sapiens) (UniProt Q14164); settings: at 0.1 µM;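 also: mean inhibition of IKKε reported, from the GSK PKIS dataset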
T4 sequence (whole entry): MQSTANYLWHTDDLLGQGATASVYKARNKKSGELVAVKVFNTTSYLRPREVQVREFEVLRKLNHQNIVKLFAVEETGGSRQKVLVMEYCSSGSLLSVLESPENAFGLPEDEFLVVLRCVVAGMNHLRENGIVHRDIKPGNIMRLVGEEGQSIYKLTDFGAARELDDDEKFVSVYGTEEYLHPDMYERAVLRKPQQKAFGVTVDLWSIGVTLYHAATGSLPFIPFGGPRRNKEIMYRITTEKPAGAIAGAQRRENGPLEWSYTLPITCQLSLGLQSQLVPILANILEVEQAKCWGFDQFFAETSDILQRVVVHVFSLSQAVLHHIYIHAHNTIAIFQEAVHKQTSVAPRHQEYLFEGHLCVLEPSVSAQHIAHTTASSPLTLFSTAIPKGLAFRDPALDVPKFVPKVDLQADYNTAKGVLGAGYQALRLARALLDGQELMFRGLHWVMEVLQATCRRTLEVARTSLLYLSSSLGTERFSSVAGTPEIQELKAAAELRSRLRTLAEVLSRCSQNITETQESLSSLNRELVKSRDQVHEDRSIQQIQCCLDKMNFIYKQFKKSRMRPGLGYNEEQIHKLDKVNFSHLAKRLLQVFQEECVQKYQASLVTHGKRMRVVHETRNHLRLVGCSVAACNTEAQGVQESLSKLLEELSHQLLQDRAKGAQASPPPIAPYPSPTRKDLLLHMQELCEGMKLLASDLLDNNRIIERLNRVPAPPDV

Chain of Casein kinase II subunit alpha (Homo sapiens) (P68400 whole entry, looked up): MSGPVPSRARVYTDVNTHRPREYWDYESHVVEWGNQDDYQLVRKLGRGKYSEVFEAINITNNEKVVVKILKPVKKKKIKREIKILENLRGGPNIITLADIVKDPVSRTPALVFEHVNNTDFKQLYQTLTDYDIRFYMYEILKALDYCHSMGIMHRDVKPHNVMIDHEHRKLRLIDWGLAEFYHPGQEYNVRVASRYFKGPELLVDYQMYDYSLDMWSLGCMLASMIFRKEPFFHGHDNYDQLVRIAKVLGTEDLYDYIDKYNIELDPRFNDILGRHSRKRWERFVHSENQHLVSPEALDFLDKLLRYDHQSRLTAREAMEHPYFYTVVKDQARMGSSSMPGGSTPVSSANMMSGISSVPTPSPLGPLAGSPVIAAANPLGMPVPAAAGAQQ
Chain of Sphingosine kinase 1 (Homo sapiens) (Q9NYA1 whole entry): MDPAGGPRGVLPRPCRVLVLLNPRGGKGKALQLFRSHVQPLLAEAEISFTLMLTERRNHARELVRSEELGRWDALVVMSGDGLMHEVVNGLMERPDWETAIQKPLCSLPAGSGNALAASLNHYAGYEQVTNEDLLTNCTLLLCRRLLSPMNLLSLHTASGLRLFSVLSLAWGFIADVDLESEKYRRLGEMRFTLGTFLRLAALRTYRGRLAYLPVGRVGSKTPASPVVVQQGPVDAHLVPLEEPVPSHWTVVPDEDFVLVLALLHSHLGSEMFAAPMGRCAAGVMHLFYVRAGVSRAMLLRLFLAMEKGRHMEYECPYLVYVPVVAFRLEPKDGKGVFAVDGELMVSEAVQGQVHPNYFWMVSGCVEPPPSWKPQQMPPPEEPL

`CN(c1ccc(NC(=O)Nc2ccc(OC(F)(F)F)cc2)cc1)c1ccnc(Nc2cccc(S(N)(=O)=O)c2)n1` was tested, and the inhibition [1] was 0.54%, the inhibition [2] was -0.4% and the inhibition [3] was 1.23%. The inhibition [4] was 2.7%, the inhibition [5] was 1.68% and the inhibition [6] was 8.41%. For the same compound, the inhibition [7] was 3.54%, the inhibition [8] was 3.29% and the inhibition [9] was 2.85%. For the same compound, the inhibition [10] was 5.07%.
